# Assay outcomes: PubChem BioAssay, National Center for Advancing Translational Sciences (NCATS)
# In the library only some 8% were active in any assay of this set; here they are far more common.
# HCMV inh = qHTS Assay for inhibitors of the human cytomegalovirus (HCMV); HFF cells, HCMV-luciferase reporter, 72 h; hits give low values; activity change, negative = inhibition, % at 57.5 µM; actives 4.5% (n = 410,000); AID 1259415, 2018; in the data active = activity change below about -60%; inconclusive = no clear call, values can overlap the other calls; inactive = above about -39%
#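 Cell-based, HFFs, 1000 cells/well, 16 h 37C; cpds in DMSO + HCMV-luc, MOI 1 PFU/cell; 72 h 37C; OneGlo luminescence after 5 min RT; norm. to buffer vs Salinomycin 10uM.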
# Marburg entry inh = qHTS for inhibitors of binding or entry into cells for Marburg Virus. Marburg virus pseudotyped entry inhibition, cell reporter. Potency, µM (top dose mostly 37.8 µM), actives largely listed as inhibitors. actives 1.8% (n = 300,000). AID 540276, 2011; calls by dose curve; tested in HEK293 cells
# LASV entry inh = qHTS for Inhibitors of binding or entry into cells for Lassa Virus. actives 1.2% (n = 300,000). Lassa virus pseudotype entry inhibition, cell reporter. Potency, µM (titrated, usually from 37.9 µM), most hits filed as inhibitors; calls by dose curve; tested in HEK293 cells; note: nearly all actives have a fitted effect of over 50% in size
# SARS PLP yeast = qHTS of Yeast-based Assay for SARS-CoV PLP | S. cerevisiae expressing SARS-CoV PLpro, growth rescue | Potency, µM (series often up to 32.9 µM), actives largely listed as activators | actives 0.19% (n = 330,000); calls by dose curve; note: nearly all actives have a fitted effect of over 55% in size
# HCV inhibitor = qHTS Assay for Inhibitors of Hepatitis C Virus (HCV); Huh7.5.1 HCVcc-Cre infection, luciferase reporter, 44 h; Potency, µM (series often up to 41.8 µM), hits mostly inhibitors; actives 3.4% (n = 340,000); active = well fitted inhibition curve with a large enough effect; inconclusive = small, poorly fitted or top-dose-only effect, or another doubt; inactive = no such curve, though single readings can be large or run the other way
#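 Luciferase read-out (15 sec integration) after a 15 min room-temperature substrate step quantifies HCVcc-Cre infection. Cells, 1,000 per well, had compound added 4 h post-plating, then virus at ~0.5 moi, and were cultured 44 h.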
# FMDV antiviral = High Throughput Screening for Foot and Mouth Disease Virus Antivirals; FMDV antiviral cell-based qHTS; Potency, µM (top dose mostly 57.9 µM), most hits filed as inhibitors; actives 1.2% (n = 410,000); AID 1159524, 2015; calls by dose curve; tested in HEK293T cells; note: read-out not given here; nearly all actives have a fitted effect of over 45% in size
# Numbers stand for hits; i = inactive; ? = inconclusive; nt = no result shown; [ ] = remark or other dose.
SMILES,HCMV inh,Marburg entry inh,LASV entry inh,SARS PLP yeast,HCV inhibitor,FMDV antiviral
COc1cc(-c2nc3ccc(C)cn3c2Nc2ccc(Cl)cc2)ccc1O,i,?,?,nt,nt,i
Cc1cccc(NC(=O)NC(C)C(c2cccs2)N2CCOCC2)c1 (stereo not drawn),-67.0,nt,nt,i,i,i
C[C@H](CO)N1C[C@H](C)[C@H](CN(C)C(=O)NC2CCCCC2)OCc2cnnn2CCCC1=O,i,nt,nt,nt,nt,nt
C=CCn1c(C)cc(C2=NNC(=Nc3ccc(C)cc3)SC2)c1C,i,?,i,i,i,i
CCOC(=O)[C@]12Cc3cc(C)ccc3[C@H]1N(CCC(=O)OC)C(=O)c1cc(OC)ccc12,-108.9,nt,nt,nt,nt,31.6µM
CN1CCN(C(=O)C2CCC(CNS(=O)(=O)c3cccc4cccnc34)CC2)CC1 (stereo not drawn),i,i,nt,i,i,i
CCOC(=O)N1CCc2c(sc(NCc3ccc(N(C)C)cc3)c2C(=O)Nc2ccc(OC)cc2)C1,-65,nt,?,nt,nt,i
CCCCCCc1cc2cc(S(=O)(=O)c3ccc(F)c(Cl)c3)c(=O)oc2cc1O,-102.2,?,?,i,?,i
COc1ccc(-c2nc3ccccc3n3c(-c4ccccc4)c4c(=O)n(C)c(=O)n(C)c4c23)cc1OC,i,i,i,nt,nt,i
O=C(c1cc(Sc2cccc(Cl)c2)nc2ccccc12)N1CCN(c2ccccn2)CC1,?,?,?,i,10µM,i
CNc1ccc(C(=O)OCC(=O)NC(=O)NC2CCCC2)cc1[N+](=O)[O-],i,nt,nt,i,i,i
CCN(C(=O)Cn1c(Cl)nc2c1c(=O)n(C)c(=O)n2C)C1CCCCC1,i,nt,nt,i,i,i
O=C(C1CCCCC1)N1C[C@H](n2cc(-c3ccc(F)cc3)nn2)[C@@H](O)C[C@@H]1c1ccccc1,i,nt,nt,nt,nt,i
CCc1ccc2nc(/N=C(\N)NC(=O)c3ccccc3)nc(C)c2c1,i,i,i,i,?,i
COc1ccc(CCN2C(=O)CSC2c2ccc(OC)c(OC)c2)cc1OC (stereo not drawn),i,nt,nt,i,i,i
Cc1cccc(NS(=O)(=O)c2ccc3c(c2)CCN3C(=O)C2CCC2)c1,-66,?,?,nt,nt,i
COc1cc(C2=NOC(C(=O)NCc3ccc(F)cc3)C2)cc(OC)c1OC (stereo not drawn),-84,?,i,i,?,i
Cc1cccc(-n2c(C)cc(/C=N/NC(=O)c3ccc(CN4CCOCC4)cc3)c2C)c1,i,i,i,i,10µM,?
CCOC(=O)N1CCC(NC(=O)c2ccc3c(c2)N(C)C(=O)/C(=C/c2cccc(OC)c2)S3)CC1,i,nt,nt,i,3.2µM,?
FC(F)Oc1ccc(-c2csc(=Nc3cccnc3)n2CC2CCCO2)cc1 (stereo not drawn),-76,?,?,i,11µM,8.9µM
CCN(CC)S(=O)(=O)c1ccc2oc(C(=O)NCc3ccc(F)cc3)c(C)c2c1,?,?,5.8µM,i,?,?
CCOC(=O)N1CCc2c(sc(NC(=O)C3COc4ccccc4O3)c2C(N)=O)C1 (stereo not drawn),-97,nt,nt,i,16µM,40µM
NS(=O)(=O)c1ccc(CCNC(=O)CNC(=O)c2ccc(F)cc2)cc1,i,i,i,i,i,i
COc1ccc(OC)c(NC(=O)c2cc(-c3cc(C)cc(C)c3O)n[nH]2)c1,-68,?,i,i,4µM,i
N#Cc1nc(-c2cccc3ccccc23)oc1NCCN1CCCCC1,i,?,i,i,11.2µM,i
SMILES,HCMV inh,Marburg entry inh,LASV entry inh,SARS PLP yeast,HCV inhibitor,FMDV antiviral
CCOC(=O)C1=CCN(S(=O)(=O)c2ccccc2Cl)C1c1ccc(Cl)c(Cl)c1 (stereo not drawn),i,nt,nt,nt,nt,?
O=C(c1ccc2c(=O)n(C3CCCC3)c(=S)[nH]c2c1)N1CCCCCC1,?,i,?,i,?,?
Cc1ccc(/C=C2/NC(=O)N(c3ccccc3)C2=O)o1,?,i,i,i,i,i
COc1cccc(/C(C#N)=C/c2c(-c3ccc(Cl)cc3)nc3c(C)cccn23)c1,?,?,?,i,11.2µM,i
COc1ccc(C)cc1N(C(=O)c1snc(C(N)=O)c1N)C(C(=O)NC1CCCCC1)c1ccc(C)o1 (stereo not drawn),?,11µM,?,i,?,i
CCn1c(C(=O)NCc2ccccc2Cl)cc2sc(Cl)cc21,?,?,nt,nt,nt,i
COC(=O)c1nc(-c2ccc3c(n2)C(=O)C(N)=C(OC)C3=O)c(N)c(-c2ccc(OC)c(OC)c2O)c1C,?,?,?,i,2.2µM,?
CCOc1cc(N(CC)CC)ccc1/C=C(/C#N)c1nc2ccccc2[nH]1,i,13µM,i,i,2.51µM,i
COCCn1nc2ccccc2c1OC,i,nt,nt,nt,nt,nt
O=C(c1[nH]c(C(F)(F)F)nc1-c1ccccc1)N1CCN(Cc2c(F)cccc2Cl)CC1,i,nt,nt,nt,nt,i
COc1cccc2cc(C(=O)Nc3ccc(CC(=O)O)cc3)c(=O)oc12,-72.4,10µM,?,nt,nt,?
Cc1ccc(-c2noc(CSc3nnc(CCc4ccccc4)n3-c3ccccc3)n2)cc1,i,?,?,i,?,i
NNC(=O)c1ccc(COc2ccc3c(c2)CCC3)o1,i,?,i,i,i,i
Cc1c(Cc2ccccc2)c(=O)oc2cc(OCC(=O)N[C@@H](Cc3ccccc3)C(=O)O)ccc12,i,nt,nt,i,i,i
COc1ccc2oc(=O)cc(CN(C)Cc3ccccc3)c2c1,?,?,i,i,7.9µM,i
C(=N\Nc1ncnc2sc3c(c12)CCC3)/c1ccncc1,?,?,i,i,?,?
Cc1noc(C)c1C(=O)N1CCC2(CCCN(Cc3nccs3)C2)CC1,nt,nt,nt,nt,nt,i
O=C(NCCc1ccccc1)c1ccccc1Cl,i,11µM,?,i,i,i
CC(=O)OC[C@H]1O[C@@H](ON=CC[C@@H]2C=C[C@@H](OC(C)=O)[C@@H](COC(C)=O)O2)[C@@H](OC(C)=O)[C@@H](OC(C)=O)[C@@H]1OC(C)=O,nt,i,nt,nt,nt,nt
COC(=O)c1sccc1S(=O)(=O)N1CCC(n2c(CC3CCCC3)nc3cccnc32)CC1,nt,nt,nt,nt,nt,i
Cc1cccc(NC(=O)COc2ccc(Br)cc2/C=N/O)c1,i,?,?,i,35µM,i
COc1ccc(C(=O)Nc2ccc3c(c2)N(C2CCCC2)C(=O)c2ccccc2S3)cc1OC,-70.2,nt,1.26µM,nt,nt,i
CCc1nc2nc(C)c(NS(=O)(=O)c3ccc(C)cc3)c(=O)n2[nH]1,i,i,i,nt,nt,i
CCOc1cc(C2NC(=O)c3c(sc4c3CCN(C)C4)N2)ccc1OC(=O)c1ccccc1Cl (stereo not drawn),i,i,i,nt,nt,i
CCN(CC)c1ccc(C(=O)OCC(=O)Nc2ccccc2-c2ccccc2)cc1,i,?,?,i,8.9µM,18µM
O=C(/C=C\c1cccs1)c1c(O)ccc2ccc(=O)oc12,-61.6,i,?,i,i,i
